Holding throughout (format): functional
Experiment [1] has as its target Solute carrier family 2, facilitated glucose transporter member 1 (Homo sapiens) (UniProt P11166). Briefly: ST_JUDE_LEISH: Cytotoxicity at 2uM final concentration against transgenic Leishmania Mexicana promastigotes LmGLUT1 that are glucose transport deficient and complemented with the human glucose transporter GLUT1. Activity is measured by DNA content using SYBR green in vitro.

Experiment [2] has as its target Hexose transporter 1 (Plasmodium falciparum) (UniProt O97467). Briefly: ST_JUDE_LEISH: Cytotoxicity at 2uM final concentration against transgenic Leishmania Mexicana promastigotes LmPfHT that are glucose transport deficient and complemented with the Plasmodium falciparum hexose transporter. Activity is measured by DNA content using SYBR green in vitro.
For experiment [3], the target named is Glucose transporter (Leishmania mexicana) (UniProt O61059). The experiment can be described thus: ST_JUDE_LEISH: Cytotoxicity at 2uM final concentration against transgenic Leishmania Mexicana promastigotes LmGT2 that are glucose transport deficient and complemented with the L. Mexicana glucose transporter 2. Activity is measured by DNA content using SYBR green in vitro.

Sequence of Solute carrier family 2, facilitated glucose transporter member 1 (Homo sapiens) (P11166 whole entry): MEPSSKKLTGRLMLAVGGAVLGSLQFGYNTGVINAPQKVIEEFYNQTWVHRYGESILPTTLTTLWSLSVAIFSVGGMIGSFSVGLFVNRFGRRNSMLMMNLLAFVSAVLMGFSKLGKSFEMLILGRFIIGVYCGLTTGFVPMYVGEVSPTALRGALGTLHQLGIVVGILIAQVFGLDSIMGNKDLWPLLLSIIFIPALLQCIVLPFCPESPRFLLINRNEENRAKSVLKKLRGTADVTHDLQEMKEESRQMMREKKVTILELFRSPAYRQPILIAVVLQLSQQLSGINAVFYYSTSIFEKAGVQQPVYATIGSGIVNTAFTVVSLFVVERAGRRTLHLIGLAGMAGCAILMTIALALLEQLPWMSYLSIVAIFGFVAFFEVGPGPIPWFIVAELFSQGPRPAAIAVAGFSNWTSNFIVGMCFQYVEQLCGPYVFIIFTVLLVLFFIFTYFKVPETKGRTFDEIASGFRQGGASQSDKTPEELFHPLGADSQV

`Cn1nc(C(F)(F)F)c(-c2ccc(F)cc2)c1NC(=O)Nc1ccc(F)cc1F`: the figures for the inhibition in experiment [1], in experiment [2] and in experiment [3] were 2.96%, 2.65% and 2.29%, respectively.
Taken in the same sequence, the figures for `N#Cc1cc([N+](=O)[O-])ccc1-n1nc(C(N)=O)n(Cc2cccc(F)c2)c1=S` were 11.3%, 8.94% and 5.66%.
As for `N#Cc1cccc(C(=O)Nc2cccc(-c3ccc(C(=O)NCCCN4CCOCC4)cc3)c2)c1`, the figures for the inhibition in experiment [1], in experiment [2] and in experiment [3] were 6.85%, 5.61% and 5.11%, respectively.
Taken in the same sequence, the figures for `Cc1cc(OCCCN2CCC(NS(=O)(=O)c3ccc(Cl)c(Cl)c3)C2)c2ccccc2n1` (stereo unspecified) were 3.81%, 4.67% and 3.91%.
On the same counts, the results for `COc1ccc(CCNCCCCCNCCc2ccc(Cl)cc2)cc1OC` are 7.58%, 6.09% and 6.63%.
Taken in the same sequence, the figures for `Cc1cccc(CN2CCCN(Cc3cccc(C(=O)Nc4ccc(C(C)(C)C)cc4)c3)CC2)c1` were 3.43%, 2.22% and 1.26%.
As for `Cc1cc(C)cc(-n2c(C)cc(/C=C3\SC(=Nc4ccc(Cl)cc4)NC3=O)c2C)c1`, the inhibition was determined as 5.26% in experiment [1], 7.1% in experiment [2] and 1.22% in experiment [3].
On the same counts, the results for `CNC(=O)c1cnc(Nc2ccc(N3CCOCC3)cc2)nc1Nc1cccc(O)c1` are 3.92%, 5.41% and -1.69%.
On the same counts, the results for `CCCc1cc(C)ccc1OCCCON1C(N)=NC(N)=NC1(C)C` are 31.1%, 45.5% and 25.9%.
On the same counts, the results for `CN(C)c1cccc2c(S(=O)(=O)Nc3cccc(CCN4CCC(N5CCCCC5)CC4)c3)cccc12` are 0.3%, -3.51% and -0.34%.
Take `C=CCN1C(=O)CN(S(=O)(=O)c2ccc(-n3nc(C)cc3C)cc2)C1=S`: the inhibition in experiment [1] is 3.32%; in experiment [2] it was 3.89%; in experiment [3], 2.49%.
On the same counts, the results for `CC1CN(c2cc(=O)n(Cc3cccc(NC(=O)Nc4ccc(-c5ccccc5)cc4)c3)cn2)CC(C)N1` (stereo unspecified) are 1.17%, 2.06% and -1.85%.
